Most compounds without a hit are left out; they make up all but 11% or so of the library.
BAZ2B inh: blocks human BAZ2B; AlphaScreen BAZ2B-H3K14Ac peptide displacement; Potency, µM (doses to about 114 µM), without a hit: top-dose activity change, negative = inhibition, actives largely listed as inhibitors; 360,000 compounds, 4.4% hits; AID 504333; also: % is scaled to controls: 0 for no effect and ±100 for the full control effect; nearly all actives have a fitted effect of over 60% in size
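In this displacement format the biotinylated H3(5-23) peptide acetylated at Lys14 serves as ligand at 50 nM, with BAZ2B at 50 nM in PBS pH 7.4 containing 0.01% Tween-20. Donor and acceptor beads are 10 ug/mL final.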
G9a block: inhibitors of human histone lysine methyltransferase G9a; AID 504332; Potency, µM (doses to about 102 µM), without a hit: at the highest dose activity, negative = inhibition, usual class: inhibitors; G9a H3K9 monomethylation, AlphaScreen, 2 h; 350,000 compounds, 8.8% hits; also: % is scaled to controls: 0 for no effect and ±100 for the full control effect; nearly all actives have a fitted effect of over 75% in size
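Quantitative HTS format: methyltransferase activity on a biotin-tagged H3K9 peptide is measured by AlphaScreen, using a rabbit anti-monomethyl-H3K9 antibody with streptavidin donor and anti-IgG acceptor beads. Final levels are 20 nM enzyme, 500 nM peptide, 20 uM SAM; 2 h RT.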
JMJD2A Tudor inh: blocks the human JMJD2A Tudor domain; AlphaScreen JMJD2A-Tudor / H3K4me3 peptide binding; Potency, µM (doses to about 114 µM), inactives show at the top dose activity change, negative = inhibition, usual class: inhibitors; 390,000 compounds, 4.4% hits; AID 504339; also: % is scaled to controls: 0 for no effect and ±100 for the full control effect; nearly all actives have a fitted effect of over 50% in size
VDR inhibitor: blocks the human vitamin D receptor; P11473; VDR-SRC2-3 peptide fluorescence polarization, 2 h; Potency, µM, for the others: max response, negative = inhibition, actives largely listed as inhibitors; 400,000 compounds, 0.93% hits; AID 504847; also: % is scaled to controls: 0 for no effect and ±100 for the full control effect
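Two reagent solutions held at 4 deg C in the dark were dispensed, compounds pinned at 23 nl, and the mixture incubated 2 h at room temperature. Read-out: fluorescence polarization of VDR–SRC2-3 peptide binding.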
HP1b binding inh: HP1-beta chromodomain-methylated histone interaction inhibition; P83916; AlphaScreen HP1-beta / biotin-H3K9me3 peptide binding; Potency, µM (titrated, usually from 114 µM), for inactives: at the highest dose activity change, negative = inhibition, actives largely listed as inhibitors; 390,000 compounds, 0.56% hits; AID 540317; also: nearly all actives have a fitted effect of over 70% in size
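HP1-beta protein (50 nM final) preincubated 30 min at room temperature with biotinylated H3(1-18)K9me3 peptide (50 nM) in PBS pH 7.4, 0.01% Tween-20, then compound added for 30 min. AlphaScreen streptavidin donor/nickel chelate acceptor beads (10 ug/mL final), 30 min dark, luminescence read.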
PLK1 PBD inh: inhibitors of human PLK1 polo-box domain binding. P53350. Plk1 PBD binding of FITC phosphopeptide, fluorescence polarization. Potency, µM, for inactives: max response, negative = inhibition, most hits filed as inhibitors. 360,000 compounds, 2.8% hits; also: series mostly up to about 57 µM; % is scaled to controls: 0 for no effect and ±100 for the full control effect; nearly all actives have a fitted effect of over 65% in size
Target sequence (P53350 whole entry, looked up, the tested form may be a part): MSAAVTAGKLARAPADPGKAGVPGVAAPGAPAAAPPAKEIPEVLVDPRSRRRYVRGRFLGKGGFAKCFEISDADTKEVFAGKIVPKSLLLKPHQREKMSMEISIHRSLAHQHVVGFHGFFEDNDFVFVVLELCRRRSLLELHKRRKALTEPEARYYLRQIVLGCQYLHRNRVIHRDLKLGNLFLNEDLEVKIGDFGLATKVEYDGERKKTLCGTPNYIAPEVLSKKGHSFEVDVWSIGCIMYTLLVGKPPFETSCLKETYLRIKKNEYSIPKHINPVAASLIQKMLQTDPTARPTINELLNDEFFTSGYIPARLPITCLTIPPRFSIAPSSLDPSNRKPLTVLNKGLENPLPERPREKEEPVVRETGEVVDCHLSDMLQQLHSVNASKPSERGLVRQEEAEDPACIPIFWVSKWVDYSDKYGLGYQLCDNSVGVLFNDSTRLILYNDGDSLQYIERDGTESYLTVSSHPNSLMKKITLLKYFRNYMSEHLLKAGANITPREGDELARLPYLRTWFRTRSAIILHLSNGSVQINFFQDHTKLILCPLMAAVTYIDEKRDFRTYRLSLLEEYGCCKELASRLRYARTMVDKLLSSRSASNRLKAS
* = called active by the depositor; ? = inconclusive; . = no result shown; ! = not active in a repeat; [ ] = another dose, or the depositor's remark. Calls follow the shape of the dose curve; as a rule, active = well fitted curve in the direction sought with a large enough effect; inconclusive = small, poorly fitted or top-dose-only effect, or another doubt; inactive = no such curve, though single readings can be large; an effect the other way counts as inactive or inconclusive. Potency is read from the fitted curve at half-maximal effect.

SMILES	BAZ2B inh	G9a block	JMJD2A Tudor inh	VDR inhibitor	HP1b binding inh	PLK1 PBD inh
CC(C)C[C@H](NC(=O)CNC(=O)[C@H](CCC(N)=O)NC(=O)[C@H](Cc1ccc(O)cc1)NC(=O)[C@@H](NC(=O)[C@H](Cc1ccc(O)cc1)NC(=O)CNC(=O)[C@@H](N)CCCN=C(N)N)C(C)C)C(=O)O	.	.	.	12%	.	.
Cc1ccc(N2C(=O)NC(=O)C3(Cc4ccccc4N4CCN(c5ccccc5)CC43)C2=O)cc1 (centres undefined)	-32%	7.1µM*	-33%	-1%	14%	-15%
COCCNC(=O)Cn1cc(C(=O)c2ccccc2F)c2ccccc21	-10%	?	-11%[57.1 µM]	?	4%	30µM*
CN(C(=O)COc1nc2ccccc2s1)c1ccccc1	.	.	.	11%	.	.
O=C(c1ccccc1F)c1cn(CC(=O)N2CCCC2)c2ccccc12	14%	10%	?	-19%	?	3µM*
O=P(O)(O)CCCl	.	.	.	1%	.	.
Cc1ccccc1N1C(=O)/C(=C/c2ccco2)C(=O)NC1=S	1.1µM*	1.8µM*	.	.	.	.
Cc1ccc(N2C(=O)NC(=O)/C(=C\c3cn(CC(=O)O)c4ccccc34)C2=O)cc1	?	25µM*	-9%	-19%	28%	27µM*
O=[N+]([O-])c1ccc(CN2CCN(c3ccc(Cl)cc3)CC2)o1	45µM*	.	18µM*	1%	?	5%
Cc1cc(=O)n(-c2ccccc2)n1C	.	17%[21.5 µM]	-14%	-20%	24%	-16%
N[C@H](Cn1ccc(=O)c(O)c1)C(=O)O	.	18%[21.5 µM]	.	1%	.	.
c1cc2c(cc1CCNC1C3CC4CC(C3)CC1C4)OCO2 (centres undefined)	?	25µM*	4µM*	0%	-22%	0%
CCOC(=O)c1cnc2c(ccc3ccccc32)c1Nc1ccc(N(C)C)cc1	6.3µM*	2.5µM*	11µM*	-6%	10µM*	.
Nc1ccc2nonc2c1[N+](=O)[O-]	-23%	?	-12%	-16%	40%	19µM*
COC(=O)NC(=S)Nc1ccccc1NC(=S)NC(=O)OC	.	.	-24%	-16%	5%	?
CCC[C@@H]1CC2=CC(=O)CC[C@]2(C)[C@@H]2CC[C@@]3(C)[C@H](CC[C@]3(O)CCC(=O)O)[C@H]12	.	.	.	-29%	.	.
Cn1cc(C=C2C(=O)NC(=O)NC2=O)c2ccccc21	-8%	-24%	?	-7%	28%	24µM*
CN(C)C1C(=O)C(C(N)=O)=C(O)C2(O)C(=O)C3=C(O)c4c(O)cccc4C(C)(O)C3CC12 (centres undefined)	13µM*	?	40µM*	.	-12%	-26%
COc1cc(CN2CCc3nc(N4CCN(c5ncccn5)CC4)ncc3C2)cc(OC)c1OC	45µM*	?	50µM*	4%	-14%	.
CC[C@H]1CN2CC[C@@H]1C[C@H]2[C@@H](O)c1ccnc2ccc(OC)cc12	.	6%[21.5 µM]	.	11%	.	.
Cc1ccc2cc3cc(C(=O)N4CCC5(CC4)OCCO5)oc3nc2c1	7%	7%[0.0925 µM]	1%	13%	21%	-11%
CCOC(=O)N(c1ccccc1)P1(=S)OCC(C)O1 (centres undefined)	8%	17%[59 µM]	-11%	5%	28%	-7%
O=C(O)CCC1NCC2CC1CN1CCCCC21 (centres undefined)	.	.	.	0%	.	.
COC(=O)C12CC3=C[C@H](CC3=O)Cc3ccccc3[C@@H]1CNC2=O (some centres undefined)	.	.	.	3%	.	.
C[C@H]1[C@@H](O)[C@@H](C)/C=C\C=CCC\C=C/C=C\C=C/C=C[C@@H](O[C@H]2O[C@@H](C)[C@@H](O)[C@@H](N)[C@@H]2O)C[C@@H]2O[C@@](O)(C[C@@H](O)[C@H]2C(=O)O)C[C@@H](O)[C@@H](O)CC[C@@H](O)C[C@@H](O)C[C@@H](O)CC(=O)O[C@H]1C	.	24%[21.5 µM]	.	-1%	.	.
SMILES	BAZ2B inh	G9a block	JMJD2A Tudor inh	VDR inhibitor	HP1b binding inh	PLK1 PBD inh
CC(C)CC(NP(=O)(O)O[C@@H]1O[C@@H](C)[C@H](O)[C@@H](O)[C@H]1O)C(=O)NC(Cc1c[nH]c2ccccc12)C(=O)O (some centres undefined)	.	49%[59 µM]	.	7%	.	.
CCOC(=O)c1c(P(=O)(N2CCOCC2)N2CCOCC2)noc1N	9%	-26%	-2%[11.4 µM]	6%	70%	-14%
CC[C@]1(c2cccc(O)c2)CCCCN(C)C1	.	20%[21.5 µM]	.	5%	.	.
COc1cc([C@@H]2c3cc4c(cc3[C@H](O)C3COC(=O)[C@@H]32)OCO4)cc(OC)c1OC (some centres undefined)	.	-8%[59 µM]	.	-10%	.	.
CN1CCN(c2ncc3ncc(=O)n(C)c3n2)CC1	.	-3%[0.501 µM]	.	8%	.	.
CCOC(=O)c1c(N)n(CCN2CCCCC2)c2nc3ccccc3nc12	25%	0%	-4%	2%	45%	1%
CC(C)(O)[C@H]1O[C@H]2CC[C@@]3(C)[C@@](O)(CC[C@H]4Cc5c([nH]c6ccccc56)[C@@]43C)C2=CC1=O	?	32µM*	?	-9%	-14%	-22%
C[C@@]12CC[C@H](O)C[C@@H]1CC[C@H]1[C@@H]2C[C@@H](O)[C@]2(C)[C@@H](C3=CC(=O)OC3)CC[C@]12O	.	10%[21.5 µM]	.	-9%	.	.
O=c1[nH]c(=O)n(Cc2ccccc2)c(O)c1/C=C1\C=Nc2ccccc21	-16%	-45%	-32%	-10%	52%	?
O=[N+]([O-])c1c(Cl)cccc1-c1c[nH]cc1Cl	.	?	.	-5%	.	.
CCN(CC)P(=S)(c1c(C)nc2ccccn12)c1c(C)nc2ccccn12	-4%	14µM*	-12%	?	-25%	5.3µM*
CC1(C)[C@@H](C=C(Cl)Cl)[C@@H]1C(=O)OCc1c(F)c(F)cc(F)c1F	.	44%[12.7 µM]	.	-13%	.	.
CN(C)c1ccc(C=C(C#N)C#N)cc1	-21%	7%[59 µM]	-18%	-2%	28%	-16%
Nc1nccc(-c2c(-c3ccc(F)cc3)ncn2C2CCNCC2)n1	.	.	.	-2%	.	.
CC(=O)Nc1nc(CCl)cs1	-19%	20µM*	-30%	-7%	32%	-23%
C[C@H]1CC[C@@H]2[C@@H](C)[C@H]3C(C[C@H]4C5CC[C@H]6C[C@@H](O)CC[C@]6(C)C5CC[C@]34C)N2C1 (some centres undefined)	.	.	-6%	-16%	36%	.
NC(N)=NOCCC(N)C(=O)O (centres undefined)	.	30µM*!	.	-1%	.	.
CCOC(=O)C1CCCN(Cc2ccc(-c3ccccc3)cc2)C1 (centres undefined)	?	.	28µM*	8%	-27%	-5%
Cn1c(O)c(/C=C/C=Nc2ccccc2)c(=O)n(C)c1=S	-1%	45µM*	-14%	-9%	24%	14%
